# Key:
# Experiment in all cases: DAPPL (digital affinity profiling via proximity ligation, sequencing); 10 mM Tris-HCl pH 7.5, 50 mM NaCl, 1 mM DTT, 4% glycerol, room temperature, 30 min; GST-TFs on glutathione beads, 16-mer random dsDNA library, 0.1% formaldehyde crosslink after washing; high values mean tight binding
# Details in all cases: protein: recombinant; tags: N-terminal GST; dsDNA, one strand shown
# [1] = target: T1, FLI1 (Homo sapiens, UniProt Q01543 1-452)
# T1 sequence: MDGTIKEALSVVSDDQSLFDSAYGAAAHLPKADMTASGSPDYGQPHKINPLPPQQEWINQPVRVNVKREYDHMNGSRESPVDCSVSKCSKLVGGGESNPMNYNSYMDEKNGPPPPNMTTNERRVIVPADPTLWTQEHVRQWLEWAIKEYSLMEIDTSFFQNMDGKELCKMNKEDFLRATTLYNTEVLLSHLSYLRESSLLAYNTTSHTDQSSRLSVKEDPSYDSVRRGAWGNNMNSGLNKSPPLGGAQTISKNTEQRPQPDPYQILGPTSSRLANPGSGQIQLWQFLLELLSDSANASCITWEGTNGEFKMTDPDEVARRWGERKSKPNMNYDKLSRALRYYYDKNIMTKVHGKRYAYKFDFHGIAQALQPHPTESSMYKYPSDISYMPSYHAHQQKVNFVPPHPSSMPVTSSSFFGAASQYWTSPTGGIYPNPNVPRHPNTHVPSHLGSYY
# Outline: (§1)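 GST fusions of human transcription factors were expressed in yeast and captured with glutathione beads. Once given DNA barcodes and pooled alongside a tag-only sample, they were incubated for 30 min at room temperature with 200 nmole of a random double-stranded 16-mer DNA library in Tris/NaCl/DTT/glycerol buffer, then washed, crosslinked (0.1% formaldehyde), proximity-ligated, PCR-amplified and sequenced on an Illumina NextSeq500. The binding signal of each hexamer is its read frequency for a factor divided by its frequency for the tag-only sample.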
# [2] = target: T2, ELK1 (Homo sapiens, UniProt P19419 1-428)
# T2 sequence: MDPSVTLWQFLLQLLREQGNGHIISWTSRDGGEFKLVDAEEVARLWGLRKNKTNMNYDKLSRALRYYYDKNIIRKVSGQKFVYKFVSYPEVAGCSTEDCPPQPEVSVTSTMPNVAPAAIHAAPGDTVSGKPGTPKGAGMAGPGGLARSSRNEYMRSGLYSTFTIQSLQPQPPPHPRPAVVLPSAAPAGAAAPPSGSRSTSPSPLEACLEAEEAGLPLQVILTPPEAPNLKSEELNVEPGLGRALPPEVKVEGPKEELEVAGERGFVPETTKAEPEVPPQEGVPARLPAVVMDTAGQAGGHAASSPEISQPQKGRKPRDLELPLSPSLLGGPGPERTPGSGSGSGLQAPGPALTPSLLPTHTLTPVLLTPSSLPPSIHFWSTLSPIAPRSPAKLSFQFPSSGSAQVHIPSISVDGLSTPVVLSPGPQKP
# Outline: as §1
# [3] = target: T3, GABPA (Homo sapiens, UniProt Q06546 1-454)
# T3 sequence: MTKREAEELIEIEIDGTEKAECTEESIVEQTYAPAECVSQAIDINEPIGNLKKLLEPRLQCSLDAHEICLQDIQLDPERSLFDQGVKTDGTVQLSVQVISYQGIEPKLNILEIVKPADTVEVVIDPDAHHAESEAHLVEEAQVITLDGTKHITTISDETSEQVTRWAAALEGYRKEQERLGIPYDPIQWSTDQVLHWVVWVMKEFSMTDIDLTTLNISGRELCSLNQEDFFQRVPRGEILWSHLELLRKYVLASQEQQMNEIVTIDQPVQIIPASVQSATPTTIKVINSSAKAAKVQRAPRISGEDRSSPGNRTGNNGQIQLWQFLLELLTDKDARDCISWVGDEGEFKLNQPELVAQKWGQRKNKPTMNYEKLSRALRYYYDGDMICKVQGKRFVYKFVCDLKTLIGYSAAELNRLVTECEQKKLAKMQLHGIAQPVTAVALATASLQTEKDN
# Outline: as §1
# [4] = target: T4, ERG (Homo sapiens, UniProt P11308 1-479)
# T4 sequence: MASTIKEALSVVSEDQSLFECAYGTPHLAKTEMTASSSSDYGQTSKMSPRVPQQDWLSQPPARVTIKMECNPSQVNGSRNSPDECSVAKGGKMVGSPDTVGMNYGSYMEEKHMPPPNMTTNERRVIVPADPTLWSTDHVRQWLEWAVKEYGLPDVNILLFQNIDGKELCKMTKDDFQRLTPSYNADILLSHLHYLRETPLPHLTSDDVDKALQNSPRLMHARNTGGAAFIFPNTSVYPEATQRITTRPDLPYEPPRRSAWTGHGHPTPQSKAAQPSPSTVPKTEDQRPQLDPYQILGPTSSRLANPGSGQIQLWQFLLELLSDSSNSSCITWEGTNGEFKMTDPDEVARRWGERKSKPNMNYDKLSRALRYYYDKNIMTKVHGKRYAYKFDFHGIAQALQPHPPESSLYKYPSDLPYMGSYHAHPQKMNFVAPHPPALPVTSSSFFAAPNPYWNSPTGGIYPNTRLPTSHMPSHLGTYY
# Outline: as §1
# [5] = target: ELF1 (Homo sapiens, UniProt P32519 1-619)
# Chain of ELF1 (P32519 whole entry): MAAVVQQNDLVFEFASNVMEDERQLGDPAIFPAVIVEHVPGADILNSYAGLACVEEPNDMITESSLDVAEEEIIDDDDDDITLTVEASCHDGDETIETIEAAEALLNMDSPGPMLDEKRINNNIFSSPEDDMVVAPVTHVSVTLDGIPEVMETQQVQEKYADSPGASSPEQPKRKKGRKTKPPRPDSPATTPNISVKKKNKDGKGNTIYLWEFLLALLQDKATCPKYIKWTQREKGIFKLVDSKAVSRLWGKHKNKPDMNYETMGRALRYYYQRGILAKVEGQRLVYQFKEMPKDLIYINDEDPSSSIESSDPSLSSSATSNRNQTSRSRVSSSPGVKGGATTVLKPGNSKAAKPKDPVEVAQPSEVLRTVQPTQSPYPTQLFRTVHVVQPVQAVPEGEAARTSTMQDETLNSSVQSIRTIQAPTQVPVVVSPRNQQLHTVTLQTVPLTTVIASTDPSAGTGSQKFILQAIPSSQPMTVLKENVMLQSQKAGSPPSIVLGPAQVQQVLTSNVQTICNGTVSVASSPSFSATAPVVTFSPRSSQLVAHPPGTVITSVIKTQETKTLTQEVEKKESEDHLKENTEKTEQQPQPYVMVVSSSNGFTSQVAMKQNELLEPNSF
# Outline: as §1
# [6] = target: T5, EHF (Homo sapiens, UniProt Q9NZC4 1-300)
# T5 sequence: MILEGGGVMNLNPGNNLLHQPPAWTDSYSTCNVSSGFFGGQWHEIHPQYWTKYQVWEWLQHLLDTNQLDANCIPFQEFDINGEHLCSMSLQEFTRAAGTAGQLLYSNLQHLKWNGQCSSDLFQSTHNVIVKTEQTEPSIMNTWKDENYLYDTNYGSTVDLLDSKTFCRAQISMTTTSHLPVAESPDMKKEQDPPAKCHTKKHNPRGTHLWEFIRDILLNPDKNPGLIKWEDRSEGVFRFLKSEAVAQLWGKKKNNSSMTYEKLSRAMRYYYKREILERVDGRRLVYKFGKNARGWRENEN
# Outline: as §1
# [7] = target: SPI1 (Homo sapiens, UniProt P17947 1-270)
# Outline: as §1
# [8] = target: SPIB (Homo sapiens, UniProt Q01892 1-262)
# Chain of SPIB (Q01892 whole entry): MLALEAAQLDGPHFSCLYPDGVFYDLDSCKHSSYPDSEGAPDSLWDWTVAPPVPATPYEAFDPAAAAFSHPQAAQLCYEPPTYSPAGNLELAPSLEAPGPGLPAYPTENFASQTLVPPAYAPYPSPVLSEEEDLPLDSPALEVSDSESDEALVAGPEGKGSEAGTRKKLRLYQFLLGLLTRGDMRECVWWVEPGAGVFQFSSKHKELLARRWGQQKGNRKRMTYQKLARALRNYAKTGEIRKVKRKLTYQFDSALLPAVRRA
# Outline: as §1
# [9] = target: T6, ELK3 (Homo sapiens, UniProt P41970 1-407)
# T6 sequence: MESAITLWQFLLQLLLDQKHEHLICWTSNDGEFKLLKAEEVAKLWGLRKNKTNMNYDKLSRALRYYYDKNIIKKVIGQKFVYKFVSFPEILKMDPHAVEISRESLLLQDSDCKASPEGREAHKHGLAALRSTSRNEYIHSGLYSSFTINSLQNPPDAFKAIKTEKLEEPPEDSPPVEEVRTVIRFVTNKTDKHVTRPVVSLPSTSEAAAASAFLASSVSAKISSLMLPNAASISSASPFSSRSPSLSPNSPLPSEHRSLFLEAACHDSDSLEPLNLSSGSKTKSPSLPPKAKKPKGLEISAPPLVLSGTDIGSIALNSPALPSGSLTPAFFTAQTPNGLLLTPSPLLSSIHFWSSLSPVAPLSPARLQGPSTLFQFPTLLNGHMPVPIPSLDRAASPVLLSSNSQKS
# Outline: as §1
sequence,measurement,setting,value
TTCTGT,binding signal,[1],"1.26 fold enrichment (6-mer frequency, TF over GST control)"
same,binding signal,[2],"1.3 fold enrichment (6-mer frequency, TF over GST control)"
same,binding signal,[3],"1.3 fold enrichment (6-mer frequency, TF over GST control)"
same,binding signal,[4],"1.27 fold enrichment (6-mer frequency, TF over GST control)"
same,binding signal,[5],"1.27 fold enrichment (6-mer frequency, TF over GST control)"
same,binding signal,[6],"1.25 fold enrichment (6-mer frequency, TF over GST control)"
same,binding signal,[7],"1.37 fold enrichment (6-mer frequency, TF over GST control)"
same,binding signal,[8],"1.22 fold enrichment (6-mer frequency, TF over GST control)"
same,binding signal,[9],"1.33 fold enrichment (6-mer frequency, TF over GST control)"
